Measurements as given in ChEMBL document CHEMBL4513216, “Probing the Open Global Health Chemical Diversity Library for Multistage-Active Starting Points for Next-Generation Antimalarials” (ACS Infect Dis, 2020).
Out of some 68,000 compounds screened, about 2,700 (4%) showed an effect of 50% or more. Only a selection was taken, and strong results are over-represented in it overall.

Tested on: Plasmodium berghei
Assay: Screen against P. berghei liver stage (PbLuc), transformed with Luciferase, at 2uM
Format: functional, HepG2
Details: tested at 2 uM

Q: For `CC1CCCN(CCNC(=O)c2ccn(-c3ccccc3)n2)C1` (stereo not drawn), which INHIBITION is on record?
A: -61.61%

Q: With `Cc1nc(C)c(CC(=O)NCc2cccnc2OC2CCCC2)c(=O)[nH]1` as the molecule, how does the INHIBITION read?
A: -10.1%

Q: For `CCOc1cc(C)nc(N2CCN(C(=O)c3csnn3)CC2)n1`, which INHIBITION is on record?
A: -14.16%

Q: For `CNc1ncc(CN(C)C(=O)CCc2cc3n(n2)CCCNC3)cn1`, which INHIBITION is on record?
A: 20.76%

Q: For `CSCC(C)(O)CNS(=O)(=O)c1cccc(Cl)c1` (stereo not drawn), which INHIBITION is on record?
A: 56.89%

Q: How did the INHIBITION turn out when `COc1ccccc1C1(C(=O)N2CCN(CC(C)O)CC2)CC1` (stereo not drawn) was run?
A: 58.53%

Q: `Cc1nc(O)cc(C2CCCN(C(=O)CN(C)c3ccccc3)C2)n1` (stereo not drawn) was tested. Which INHIBITION did it give?
A: -14.36%

Q: With `COc1cc(CNCC(C)O)cc(Cl)c1OCc1ccc(C)cc1` (stereo not drawn) as the molecule, how does the INHIBITION read?
A: 44.51%

Q: `Cc1nc(CNC(=O)NC2CCCN(c3ncccn3)C2)cs1` (stereo not drawn) was tested. Which INHIBITION did it give?
A: 30.96%

Q: How did the INHIBITION turn out when `Cc1cc(C(F)(F)F)cc(N2C[C@@H](CN(C)CCO)[C@@H](CO)C2)n1` was run?
A: 50.97%

Q: With `CCN(CC)CCn1ccnc1-c1cccc(C#N)c1` as the molecule, how does the INHIBITION read?
A: 15.2%

Q: `CCn1c(NCc2ccccc2)nc2c(C)nn(C)c2c1=O` was tested. Which INHIBITION did it give?
A: -1.65%

Q: Which INHIBITION does the source give for `CCCS(=O)(=O)N1CCC2(CCC(=O)N(CCc3cccnc3)C2)CC1` here?
A: 31.96%

Q: With `Cc1cc(C)cc(OCC(=O)NC2CCN(S(C)(=O)=O)CC2)c1` as the molecule, how does the INHIBITION read?
A: -50.23%

Q: Which INHIBITION does the source give for `c1ccc(OCc2n[nH]c3c2CN(Cc2cccs2)C3)nc1` here?
A: 29.45%

Q: How did the INHIBITION turn out when `CC(C)OCC(=O)N1CCCN(Cc2ccc(C#N)cc2)CC1` was run?
A: 2.08%

Q: With `O=C(Nc1cnn(CCN2CCOCC2)c1)c1cc(F)ccc1F` as the molecule, how does the INHIBITION read?
A: 53.03%

Q: With `Cc1ccc(N(CC(=O)N2CCCCC2)C(=O)C2COCCO2)cc1` (stereo not drawn) as the molecule, how does the INHIBITION read?
A: 72.49%

Q: With `COc1ncccc1CNCc1c(C(C)C)nn(C)c1N(C)C` as the molecule, how does the INHIBITION read?
A: 43.28%

Q: Which INHIBITION does the source give for `O=c1[nH]c2nc(NCC3CCCO3)ncc2c(=O)n1-c1cccc(F)c1` (stereo not drawn) here?
A: 61.06%

Q: Which INHIBITION does the source give for `CCc1nnc2n1CCN(C(=O)c1cnc3c(cnn3C(C)C)c1)C2` here?
A: 24.05%

Q: With `COc1ccc(-c2nc(C(=O)NCC3CCOC3)cs2)cc1OC` (stereo not drawn) as the molecule, how does the INHIBITION read?
A: 60.09%

Q: How did the INHIBITION turn out when `Cc1nnsc1CN1C[C@@H]2CC[C@H]1CN(Cc1ccccn1)C2` was run?
A: -17.17%

Q: How did the INHIBITION turn out when `O=C(N1CCc2ccccc2CC1)C1(O)Cc2ccccc2C1` was run?
A: 32.93%

Q: How did the INHIBITION turn out when `Cc1nc(CN2C(=O)CC[C@@H]3[C@H]2CCN3C(=O)c2ccccn2)cs1` was run?
A: 3.46%

Q: Which INHIBITION does the source give for `Fc1cccc(CN2CCC(c3cc4ncccc4cn3)CC2)c1F` here?
A: -27.12%

Q: For `COCC(C)(O)CNC(=O)c1cc(-c2cc(OC)ccc2OC)nn1C` (stereo not drawn), which INHIBITION is on record?
A: 10.91%

Q: With `COc1cccc2c1OCC(CNC(=O)Cc1csc(C(C)=O)c1)C2` (stereo not drawn) as the molecule, how does the INHIBITION read?
A: 19.13%

Q: `c1ccc(-c2nc(CN3CCCC3Cn3cncn3)no2)cc1` (stereo not drawn) was tested. Which INHIBITION did it give?
A: -5.3%

Q: `CNC(=O)[C@H]1C[C@H]2OCC[C@H]2N(Cc2cccc3ccccc23)C1` was tested. Which INHIBITION did it give?
A: 16.6%

Q: Which INHIBITION does the source give for `CCS(=O)(=O)c1ncc(CN(C)Cc2ccccc2OC)n1CCOC` here?
A: 60.74%

Q: `CN(Cc1cccnc1)C(=O)NC1CCN(Cc2ccccn2)CC1` was tested. Which INHIBITION did it give?
A: -37.28%

Q: With `NC(=O)c1ccc(CN2CCCC(N3CCCC3)C2)cc1` (stereo not drawn) as the molecule, how does the INHIBITION read?
A: 58.65%

Q: With `CCC(CNS(C)(=O)=O)Oc1ccccc1F` (stereo not drawn) as the molecule, how does the INHIBITION read?
A: 14.69%

Q: `Cc1nc(CCNC(=O)NC2CCN(c3ncccn3)CC2)cs1` was tested. Which INHIBITION did it give?
A: -17.45%

Q: `O=C(CCn1cncn1)Nc1ccc(F)cc1OCC1CC1` was tested. Which INHIBITION did it give?
A: 14.47%

Q: With `COc1ccc(OC)c(C2CCN(c3ccc4cc[nH]c4n3)C2)c1` (stereo not drawn) as the molecule, how does the INHIBITION read?
A: 29.98%

Q: `Cc1nnsc1C(=O)N1CCN(CC2CC2)[C@@H]2CS(=O)(=O)C[C@@H]21` was tested. Which INHIBITION did it give?
A: 0.54%

Q: For `C/C(NC(=O)c1ccco1)=C1/C(=O)C[C@@H]2[C@H]1C2(C)C`, which INHIBITION is on record?
A: 18.11%

Q: `Cc1cc(C[C@@H]2COC[C@@H]2NC(=O)CCN2Cc3ccccc3C2)on1` was tested. Which INHIBITION did it give?
A: 14.1%

Q: Which INHIBITION does the source give for `O=C(CC1CCC1)N1CCCC(CO)(CC2CC2)C1` (stereo not drawn) here?
A: -12.89%

Q: `O=C1CCCN1Cc1ncn2c1CN(C(=O)c1cccc(F)c1)CCC2` was tested. Which INHIBITION did it give?
A: 21.33%

Q: For `Cc1cc(NC(=O)CN2CCCCC2Cn2nc(C)nc2C)on1` (stereo not drawn), which INHIBITION is on record?
A: 27.5%

Q: With `Nc1ncccc1CN1C[C@@H](C(=O)O)[C@H](c2cccc(F)c2)C1` as the molecule, how does the INHIBITION read?
A: 1.22%

Q: With `CCS(=O)(=O)N1CCC2(CC1)CN(CC1CCOC1)c1ccccc12` (stereo not drawn) as the molecule, how does the INHIBITION read?
A: 17.89%

Q: How did the INHIBITION turn out when `COc1ccc(OC2CCN(C(=O)CCc3n[nH]c(N)n3)CC2)cc1` was run?
A: -88.55%

Q: How did the INHIBITION turn out when `COc1ccc(CCN2CCCC(CN(C)Cc3ccc(C)o3)C2)cc1` (stereo not drawn) was run?
A: 54.59%

Q: For `Cc1noc(CN(C)CC2CCCN(CCc3ccc(Cl)cc3)C2)n1` (stereo not drawn), which INHIBITION is on record?
A: 35.26%

Q: How did the INHIBITION turn out when `COc1ccccc1CCN1CCCC(CN(C)Cc2ccc(C)o2)C1` (stereo not drawn) was run?
A: -4.64%

Q: Which INHIBITION does the source give for `Cc1nc[nH]c1CN(C)CC1CCCN(CCc2ccc(Cl)cc2)C1` (stereo not drawn) here?
A: -9.17%

Q: `Cc1nc(CN(C)CC2CCCN(CCc3ccc(Cl)cc3)C2)no1` (stereo not drawn) was tested. Which INHIBITION did it give?
A: -7.76%

Q: How did the INHIBITION turn out when `COc1ccc(CCN2CCCC(CN(C)Cc3[nH]cnc3C)C2)cc1` (stereo not drawn) was run?
A: 52.31%

Q: For `Cc1noc(CN(C)CC(c2cccs2)N2CCOCC2)n1` (stereo not drawn), which INHIBITION is on record?
A: 28.88%
